From PubChem
In the library only some 4.8% were active in any assay of this set; here they are far more common.
ssDAF12 agonist: activates DAF-12 receptor from parasite S. stercoralis; HEK293 ssDAF-12/GRIP1 lit1-tk-luc reporter, luminescence; % of 3 µM dafachronic acid response; activation, % at 6.8 µM; actives 1% (n = 370,000); AID 652126;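 active = activation above the mean over all tested compounds plus 3 SD, cut at about 0.9% in these data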;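 note: 0% = DMSO-only wells and 100% = 3 µM delta7-dafachronic acid wells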
hcDAF12 agonist: activates DAF-12 receptor from parasite H. contortus. HEK293 hcDAF-12 lit1-tk-luc reporter, luminescence; 0% DMSO, 100% Δ7-dafachronic acid. actives 1.4% (n = 370,000). activation, % at 6.8 µM. AID 652067;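 active = activation above the mean of all tested compounds plus 3 SD, cut at about 5.5% in these data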;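 note: 100% = response to 3 µM Δ7-dafachronic acid high control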
hgDAF12 agonist: agonists of H. glycines DAF-12 nuclear receptor; activation, % at 6.8 µM; AID 687014; HEK293 GAL4-hgDAF12 UAS-luciferase reporter, agonist luminescence; normalized to butyrate control; actives 1.8% (n = 370,000);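 active = activation above a cutoff set at the mean of all screened compounds plus 3 SD, cut at about 10% in these data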;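 note: 0% = DMSO wells and 100% = sodium butyrate wells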
SMARCA2 activ: activators of SMARCA2 function. AID 652017. actives 1% (n = 370,000). activation, % at 9.1 µM. MG213 cells, MMTV-luciferase reporter, dexamethasone, overnight; in the data active = activation above about 7.8%;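 note: 0% = vehicle wells and 100% = reference activator wells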
DAX1 inh-1: NR0B1 (DAX1) inhibition; HEK293 Gal4-DAX1 luciferase reporter, luminescence; actives 0.99% (n = 340,000); inhibition, % at 6.75 µM; AID 504766;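 active = inhibition above the mean over all tested compounds plus 3 SD, cut at about 4.2% in these data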;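 note: 0% = DAX1-transfected cells with DMSO and 100% = empty-vector control cells with DMSO; inhibition shows as a rise in luminescence from relieved DAX1 repression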
Target sequence (P51843 207-470 limits assumed): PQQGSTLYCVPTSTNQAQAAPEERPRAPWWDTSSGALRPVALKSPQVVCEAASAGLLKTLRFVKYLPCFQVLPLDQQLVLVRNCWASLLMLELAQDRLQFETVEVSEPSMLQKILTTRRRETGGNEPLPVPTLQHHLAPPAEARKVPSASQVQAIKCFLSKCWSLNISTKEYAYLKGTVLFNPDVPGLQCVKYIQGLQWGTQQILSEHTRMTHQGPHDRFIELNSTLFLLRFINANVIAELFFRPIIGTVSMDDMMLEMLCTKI
DAX1 inh-2: inhibitors of DAX1 repression of SF-1 activated StAR promoter | HEK293T StAR-luciferase reporter, SF-1/DAX-1 repression relief | inhibition, % at 6.8 µM | actives 1.1% (n = 370,000) | AID 652010;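 active = inhibition above the mean over all tested compounds plus 3 SD, cut at about 3.6% in these data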;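 note: 0% = DAX-1 cells with DMSO and 100% = cells lacking DAX-1 with DMSO; higher inhibition means more luminescence from relief of DAX-1 repression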
An asterisk follows results filed as active.

For CC1CCCN(S(=O)(=O)c2ccc3[nH]c(=O)cc(C(=O)NCCCN4CCCCCC4)c3c2)C1 (stereo unspecified) the results were ssDAF12 agonist -1, hcDAF12 agonist 0, hgDAF12 agonist -1, SMARCA2 activ -4, DAX1 inh-1 0 and DAX1 inh-2 1.
For Cc1cc(C)c2c(CCl)cc(=O)oc2c1 the results were ssDAF12 agonist -1, hcDAF12 agonist -2, hgDAF12 agonist 0, SMARCA2 activ -1 and DAX1 inh-2 -1.
For Cc1ccc(Cc2c(-c3ccccc3)nc3cc(C)c(Br)c(C)n23)cc1 the results were ssDAF12 agonist 1.3*, hcDAF12 agonist 3, hgDAF12 agonist 6, SMARCA2 activ 5 and DAX1 inh-2 -1.
c1nc(NCC2CCOC2)c2cc(-c3ccc4c(c3)OCO4)ccc2n1 (stereo unspecified) was read as ssDAF12 agonist -1, hcDAF12 agonist -1 and hgDAF12 agonist 2.
For Cc1cc(NS(=O)(=O)c2ccc(NC(=O)CSc3nnc(-c4ccncc4)n3-c3ccccc3)cc2)nc(C)n1 the results were ssDAF12 agonist -2, hcDAF12 agonist -4, hgDAF12 agonist 0, SMARCA2 activ -3 and DAX1 inh-2 1.
`Cc1ccc(-n2ncc3c(=O)n(CC(N)=O)cnc32)cc1C` gave ssDAF12 agonist -1, hcDAF12 agonist 3, hgDAF12 agonist 3, SMARCA2 activ 7, DAX1 inh-1 1 and DAX1 inh-2 0.
`COc1ccc(-n2cnc3sc(-c4ccccc4)cc3c2=O)cc1` gave ssDAF12 agonist 0, hcDAF12 agonist 4, hgDAF12 agonist 8, SMARCA2 activ 3, DAX1 inh-1 5.0* and DAX1 inh-2 3.
Cc1ccc(-n2c(SCC(=O)Nc3ccccc3-c3ccccc3)nnc2-c2ccccn2)cc1 was read as ssDAF12 agonist -2, hcDAF12 agonist -3, hgDAF12 agonist -2, SMARCA2 activ -3 and DAX1 inh-2 -1.
Screening COC(=O)c1cccc(Nc2cc(C)n(-c3cccc(C(=O)OC)c3)c(=O)c2)c1 returned ssDAF12 agonist -1, hcDAF12 agonist -1, hgDAF12 agonist -3, SMARCA2 activ 1 and DAX1 inh-2 0.
Fc1cccc(F)c1[B-](F)(F)F was read as ssDAF12 agonist -1, hcDAF12 agonist -1, hgDAF12 agonist 11*, SMARCA2 activ -8, DAX1 inh-1 0 and DAX1 inh-2 1.
CCCNC(=O)c1cc(C2CCCN(S(=O)(=O)c3cccs3)C2)on1 (stereo unspecified) was read as ssDAF12 agonist 1.1*, hcDAF12 agonist -2, hgDAF12 agonist -2, SMARCA2 activ -8 and DAX1 inh-2 -1.
For CCSc1nnc(NC(=O)C2CC2c2ccccc2)s1 (stereo unspecified) the results were ssDAF12 agonist -1, hcDAF12 agonist -2, hgDAF12 agonist -3, SMARCA2 activ -2, DAX1 inh-1 12* and DAX1 inh-2 0.
Screening COc1ccc2cc(CCOC3CCCCO3)ncc2c1 (stereo unspecified) returned ssDAF12 agonist 0, hcDAF12 agonist 6.5*, hgDAF12 agonist 9, SMARCA2 activ 5, DAX1 inh-1 2 and DAX1 inh-2 2.
Screening COCCCNC(=O)C[C@@H]1C[C@@]2(C(=O)OC)CCCCC=C2N(Cc2ccc3c(c2)OCO3)C1=O returned ssDAF12 agonist -1, hcDAF12 agonist -1, hgDAF12 agonist 0, SMARCA2 activ -4 and DAX1 inh-2 2.
Screening COc1ccccc1-c1noc(-c2cc(OC)c(OC)c(OC)c2)n1 returned ssDAF12 agonist -1, hcDAF12 agonist -2, hgDAF12 agonist -1, SMARCA2 activ -2, DAX1 inh-1 1 and DAX1 inh-2 0.
`Cc1nn(-c2ccccc2)c2sc(C(=O)NNC(=O)COc3cccc4ccccc34)cc12` gave ssDAF12 agonist -1, hcDAF12 agonist 0, hgDAF12 agonist -1, SMARCA2 activ -1, DAX1 inh-1 1 and DAX1 inh-2 0.
`COc1ccc(-c2nnc(SCC(=O)NN=C/C=C\c3ccco3)n2-c2ccc(OC)cc2)cc1` gave ssDAF12 agonist -2, hcDAF12 agonist 0, hgDAF12 agonist 1, SMARCA2 activ -2 and DAX1 inh-2 0.
For COC1=C[C@H](C(=O)NCc2ccc(OC)cc2)C(C)C(c2ccccc2)CC1=O (stereo partly specified) the results were ssDAF12 agonist -2, hcDAF12 agonist -1, hgDAF12 agonist 3, SMARCA2 activ -1 and DAX1 inh-2 1.
Screening Nc1[nH]c(C(=O)c2ccc(Cl)cc2)c(-c2ccc(Br)cc2)c1C(=O)c1c[nH]c2ccc(F)cc12 returned ssDAF12 agonist -1, hcDAF12 agonist 1, hgDAF12 agonist 3, SMARCA2 activ -7 and DAX1 inh-2 1.
O=C1[C@H](c2ccccc2)[C@@H](c2ccncc2)N1c1ccncc1 was read as ssDAF12 agonist -1, hcDAF12 agonist -3, hgDAF12 agonist 4, SMARCA2 activ 0 and DAX1 inh-2 -2.
Screening O=C(Cc1ccccn1)c1ccccc1 returned ssDAF12 agonist -2, hcDAF12 agonist -1, hgDAF12 agonist 0, SMARCA2 activ 1, DAX1 inh-1 0 and DAX1 inh-2 0.
Cc1nc2cc(-c3cccc(F)c3)nn2c(N2CCN(C(=O)c3ccco3)CC2)c1C was read as ssDAF12 agonist 1, hcDAF12 agonist 5.8*, hgDAF12 agonist 4, SMARCA2 activ 4, DAX1 inh-1 0 and DAX1 inh-2 0.
CC1(C)Cc2c(sc3nc(-c4cccs4)n(N)c(=O)c23)CO1 was read as ssDAF12 agonist -2, hcDAF12 agonist 0, hgDAF12 agonist 3, SMARCA2 activ -2, DAX1 inh-1 -1 and DAX1 inh-2 -2.
O=C(NC(Cc1c[nH]c2ccccc12)C(=O)N/N=C/c1cccc2ccccc12)c1cccs1 (stereo unspecified) was read as ssDAF12 agonist -1, hcDAF12 agonist -2, hgDAF12 agonist 0, SMARCA2 activ -6, DAX1 inh-1 0 and DAX1 inh-2 -1.
For O=c1c2ccccc2ncn1-c1ccc([N+](=O)[O-])cc1Cl the results were ssDAF12 agonist -1, hcDAF12 agonist -3, hgDAF12 agonist -2, SMARCA2 activ -3, DAX1 inh-1 5.0* and DAX1 inh-2 0.
`CCN(CC)c1ccc(C(=O)NN)cc1` gave ssDAF12 agonist -1, hcDAF12 agonist -1, hgDAF12 agonist 2, SMARCA2 activ 2, DAX1 inh-1 0 and DAX1 inh-2 -2.
For CC(C)CN(CCCNC(=O)CN1C(=O)CSc2ccc(S(=O)(=O)N3CCOCC3)cc21)CC(C)C the results were ssDAF12 agonist 0.9*, hcDAF12 agonist -1, hgDAF12 agonist 0, SMARCA2 activ 2, DAX1 inh-1 1 and DAX1 inh-2 2.
COc1ccccc1N1C(=O)S/C(=C\c2cccs2)C1=O was read as ssDAF12 agonist 1.0*, hcDAF12 agonist 5, hgDAF12 agonist 4, SMARCA2 activ 1, DAX1 inh-1 -1 and DAX1 inh-2 0.
For Clc1cccc(Cc2c(C3CCCCC3)nc3c4ccccc4ccn23)c1 the results were ssDAF12 agonist 1, hcDAF12 agonist 6.3*, hgDAF12 agonist 7, SMARCA2 activ 0 and DAX1 inh-2 3.8*.
COc1ccc(-c2cc(C(F)F)n3ncc(C(=O)N4CCc5ccccc54)c3n2)cc1 was read as ssDAF12 agonist -1, hcDAF12 agonist -1, hgDAF12 agonist -2, SMARCA2 activ -1, DAX1 inh-1 -1 and DAX1 inh-2 0.
